Assay [1] can be described thus: qHTS assay to identify small molecules that stimulate interleukin-8 (IL-8) secretion (AID 651758; active means well fitted activation curve with a large enough effect in the signal ratio; the % refers to the signal ratio; further: 0% is about no effect). To be noted: HTRF ratio (665/615); series mostly up to 92.2 µM. The procedure, abridged: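 Secreted IL-8 measured homogeneously by TR-FRET (two labelled anti-IL-8 antibodies, 1-3 h at room temperature) after a 16 h, 37 C compound treatment of THP-1 cells at 2000 cells/well.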
In general terms: qHTS replaces the single test concentration by a dilution series.

Assay [2] concerns the target Cytochrome P450 3A4 (Homo sapiens) (UniProt P08684). Put plainly: qHTS Assay for Activators of Cytochrome P450 3A4 (AID 885; active means well fitted curve in the direction sought with a large enough effect; an effect the other way counts as inactive or inconclusive; further: nearly all actives have a fitted effect of over 65% in size). To be noted: recombinant CYP3A4, Luciferin-PPXE luminescence, 60 min; series mostly up to 57.1 µM. The procedure, abridged:
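Activators are scored by enhanced luminescence from CYP3A4 conversion of luciferin-PPXE (25uM, equal to KM) to luciferin, after 60 min at RT with an NADPH-regenerating system.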

The nature of assay [3]: qHTS assay for small molecule activators of the nuclear factor-kappa B (NF-kB) signaling pathway (AID 651749; active means well fitted activation curve with a large enough effect in the signal ratio; the % refers to the signal ratio; further: % of control where 0% means no effect). To be noted: NF-kB-bla ME-180 cells, beta-lactamase FRET ratio, 16 h; activation: active compounds read high. The procedure, abridged:
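Activation measured after 16 hr compound treatment at 37C, 5% CO2, of 2,000 ME-180 cells/well stably expressing an NF-kB response element–driven beta-lactamase reporter, via FRET-disruption fluorescence.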

In assay [4] the target is Androgen receptor (Homo sapiens) (UniProt P10275). Put plainly: qHTS assay for small molecule agonists of androgen receptor signaling (AID 588515; active means well fitted curve in the direction sought with a large enough effect in the signal ratio, with a control signal flat; the % refers to the signal ratio; further: on the % scale 0 is the no-effect control and ±100 the full control effect). To be noted: AR-UAS-bla HEK293, beta-lactamase ratio, agonist 16 h; active compounds read high. The procedure, abridged: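 Stimulation of an AR-responsive β-lactamase reporter in GripTite HEK293 cells was measured after 16 h compound exposure at 37 °C, via CCF4 fluorescence after 2 h RT. EC50 from Hill fits, normalized to R1881 at 30 nM.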
Sequence of Androgen receptor (Homo sapiens) (P10275 whole entry, looked up): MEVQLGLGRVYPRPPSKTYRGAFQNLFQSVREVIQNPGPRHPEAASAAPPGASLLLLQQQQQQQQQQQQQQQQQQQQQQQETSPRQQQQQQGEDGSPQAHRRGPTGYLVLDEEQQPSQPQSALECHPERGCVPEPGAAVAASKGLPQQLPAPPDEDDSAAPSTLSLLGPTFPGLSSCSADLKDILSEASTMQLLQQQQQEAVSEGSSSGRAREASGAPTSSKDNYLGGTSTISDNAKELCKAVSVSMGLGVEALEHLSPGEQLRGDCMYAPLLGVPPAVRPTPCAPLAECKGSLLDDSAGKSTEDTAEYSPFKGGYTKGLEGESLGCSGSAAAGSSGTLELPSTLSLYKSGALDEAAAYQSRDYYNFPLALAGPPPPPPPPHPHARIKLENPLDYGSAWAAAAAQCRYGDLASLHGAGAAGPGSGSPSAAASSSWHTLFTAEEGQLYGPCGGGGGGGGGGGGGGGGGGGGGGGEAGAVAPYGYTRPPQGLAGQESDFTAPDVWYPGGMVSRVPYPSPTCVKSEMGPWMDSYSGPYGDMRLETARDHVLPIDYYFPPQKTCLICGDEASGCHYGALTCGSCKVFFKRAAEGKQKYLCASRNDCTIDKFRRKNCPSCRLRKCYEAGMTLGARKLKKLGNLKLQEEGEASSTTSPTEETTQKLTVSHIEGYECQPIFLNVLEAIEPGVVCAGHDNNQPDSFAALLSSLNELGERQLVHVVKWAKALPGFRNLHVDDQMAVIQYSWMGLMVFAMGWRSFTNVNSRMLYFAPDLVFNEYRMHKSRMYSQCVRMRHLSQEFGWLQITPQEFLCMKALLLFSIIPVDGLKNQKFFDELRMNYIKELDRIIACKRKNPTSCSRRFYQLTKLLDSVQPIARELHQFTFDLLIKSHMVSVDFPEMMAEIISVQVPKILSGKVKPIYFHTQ

Assay [5] has the same target. Put plainly: qHTS assay for small molecule antagonists of androgen receptor signaling (AID 588516; active means well fitted curve in the direction sought with a large enough effect in the signal ratio, with a control signal flat, not every such curve was filed as active; the % refers to the signal ratio; further: on the % scale 0 is the no-effect control and ±100 the full control effect). To be noted: AR-UAS-bla HEK293, beta-lactamase ratio, antagonist mode, 16 h; series mostly up to 76.8 µM. The procedure, abridged:
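Antagonist mode: inhibition of R1881-stimulated (10 nM final) bla reporter in GeneBLAzer AR HEK 293 cells, 16 h at 37C, compounds titrated. IC50 and efficacy from Hill-equation fits of 405/460–530 nm FRET ratios.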

Assay [6] deals with Bile acid receptor (Homo sapiens) (UniProt Q96RI1). Put plainly: qHTS assay for small molecule agonists of farnesoid X receptor signaling (AID 588527).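 Further: 0% = vehicle basal and 100% = reference agonist.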 To be noted: HEK293T FXR-UAS-bla, beta-lactamase ratio, 16 h; active compounds read high. The procedure, abridged:
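Read-out: beta-lactamase reporter fluorescence with CCF4 substrate in GeneBLAzer FXR-UAS-bla HEK293T cells, after 16 h compound exposure at 37 C. Response scaled between DMSO basal (0%) and chenodeoxycholic acid at 100 uM (100%).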

The target of assay [7] is Ubiquitin carboxyl-terminal hydrolase 1 (Homo sapiens) (UniProt O94782). Put plainly: Inhibitors of USP1/UAF1: Pilot qHTS (AID 504865; active means well fitted curve in the direction sought with a large enough effect; an effect the other way counts as inactive or inconclusive;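 further: rhodamine fluorescence freed from ubiquitin-rhodamine substrate followed over time; top concentration of the series differs between compounds; on the % scale 0 is the no-effect control and ±100 the full control effect; nearly all actives have a fitted effect of over 35% in size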). To be noted: purified USP1/UAF1, Ub-rhodamine cleavage fluorescence; series mostly up to 114 µM. The procedure, abridged:
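Deubiquitinase activity followed as kinetic rhodamine fluorescence release from 150 nM Ub-Rho. 1 nM USP1/UAF1 with compound, after 15 min room-temperature preincubation, in HEPES pH 7.8 buffer containing TCEP, EDTA, BSA and Tween-20.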

A short description of assay [8]: qHTS profiling for inhibitors of Plasmodium falciparum proliferation (AID 504749; active means well fitted curve in the direction sought with a large enough effect; an effect the other way counts as inactive or inconclusive;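 further: 0% = DMSO vehicle and full inhibition = artemisinin control; nearly all actives have a fitted effect of over 60% in size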). To be noted: P. falciparum in erythrocytes, SYBR Green DNA, 72 h, at 28.7 µM (top of the series). The procedure, abridged:
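SYBR Green fluorescence of parasite DNA, read after lysis and overnight dark incubation, measured growth over 72 h in erythrocyte culture at 0.3% parasitemia and 2.5% hematocrit. Data normalised to DMSO and 0.29 uM artemisinin, with plate-drift correction.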

Assay [9] concerns the target Lysosomal acid glucosylceramidase (Homo sapiens) (UniProt P04062). Put plainly: Glucocerebrosidase-p2 (AID 348; in the data active means potency below about 10 µM; further: potency means the concentration at half of the fitted maximal effect). To be noted: purified GBA, blue fluorogenic substrate, 40 min. The procedure, abridged:
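Normal human glucocerebrosidase (0.2 nM) with blue fluorogenic substrate (80 uM final) in citrate/phosphate pH 5.9 with 10mM sodium taurocholate, 0.01% tween-20; 40 min RT, NaOH/glycine stop; fluorescence Ex 365/Em 440; AC50 from a titration from 0.6 nM upwards.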

Assay [10] can be described thus: Stat Signaling Pathway (AID 446; active means well fitted curve in either direction with a large enough effect, not every such curve was filed as active;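 further: ME-180 cervical cancer cells given 40 pM IL-6 alongside compound; SIE-controlled beta-lactamase reporter measured as 460/530 nm FRET emission ratio; on the % scale 0 is the no-effect control and ±100 the full control effect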). To be noted: ME-180 (cervical carcinoma) SIE beta-lactamase reporter, IL-6 stimulated, 5 h; series mostly up to 17.2 µM. The procedure, abridged: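 Emission at 460 and 530 nm (excitation 405 nm) reports SIE-controlled beta-lactamase in ME-180 cells. Cells received compound with 40 pM IL-6 for 5 hrs at 37 C; data scaled between 300 pM IL-6 and 125 nM JAK-inhibitor controls.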

Assay [11] has as its target Glucocorticoid receptor (Homo sapiens) (UniProt P04150). The assay can be described thus: GR-EFC Redistribution (AID 451). Further: potency means the concentration at half of the fitted maximal effect. To be noted: CHO-K1 GR-EFC translocation, beta-gal luminescence, 2 h. The procedure, abridged:
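Translocation of GR-ED fusion to nuclear EA restores b-gal, read by luminescence after 1 h room-temperature detection. Engineered CHO-K1 biosensor cells, 1,000/well, exposed 2 h at 37 C to titrations up to 46 uM final.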

Assay [12] deals with 3',5'-cyclic-AMP phosphodiesterase 4B (Homo sapiens) (UniProt Q07343). The assay can be described thus: qHTS Assay for Inhibitors of PDE-IV (AID 607; active means well fitted activation curve with a large enough effect in the main read-out, with a control signal flat, not every such curve was filed as active; further: % of control where 0% means no effect). To be noted: HEK293 ACTOne CNG channel cells, membrane potential fluorescence; series mostly up to 22.9 µM. The procedure, abridged:
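The readout is membrane depolarisation from a cAMP-sensing CNG channel, detected with a potential dye at ex 535/em 590. Cells were HEK293-derived (endogenous PDE-IV) at 1000 cells/well, titrated up to 22.9 uM final.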

Assay [13] is described as follows: Confirmation and Secondary Assay for Modulators of Hemoglobin Beta Chain Splicing at IVS2 654 locus (AID 910; active means well fitted curve in the direction sought with a large enough effect; an effect the other way counts as inactive or inconclusive;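 further: HeLa cells stably carrying EGFP split by mutant beta-globin IVS2-654 intron; per-well total GFP intensity by laser scanning cytometry after 2-day treatment; % of control where 0% means no effect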). To be noted: HeLa EGFP-654 splicing reporter, GFP fluorescence, 48 h; series mostly up to 46.1 µM. The procedure, abridged:
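Readout: per-well total peak green fluorescence (488 nm ex, 500–520 nm em) from objects 5–250 µm, reflecting correct splicing of an EGFP-654 reporter. Compounds were applied for 2 days at 37 °C to overnight-plated HeLa EGFP-654 cells; controls were DMSO and 500 nM IVS2-654 PNA.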

Assay [14] is described as follows: Confirmation and Secondary Assay for Modulators of Hemoglobin Beta Chain Splicing at IVS2 705 locus (AID 930; active means well fitted curve in the direction sought with a large enough effect; an effect the other way counts as inactive or inconclusive; further: % of control where 0% means no effect). To be noted: HeLa EGFP-705 splicing reporter, GFP fluorescence, 48 h; series mostly up to 46.1 µM. The procedure, abridged: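 HeLa cells stably carrying EGFP interrupted by mutant beta-globin IVS2-705 intron (CMV-driven) were seeded at 500 cells/well, treated next day with compound for 2 days at 37C; corrected splicing restores EGFP, read as total peak GFP intensity per well.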

Where “and” joins values, the source holds several entries; their conditions need not be identical. Equal values may be shown once. Unmarked numbers belong to inactive results. Inconclusive results are not listed. Calls of active or inactive are those of the source. Unless noted, the call rests on the fitted dose curve.

Sequence of Bile acid receptor (Homo sapiens) (Q96RI1 whole entry, looked up): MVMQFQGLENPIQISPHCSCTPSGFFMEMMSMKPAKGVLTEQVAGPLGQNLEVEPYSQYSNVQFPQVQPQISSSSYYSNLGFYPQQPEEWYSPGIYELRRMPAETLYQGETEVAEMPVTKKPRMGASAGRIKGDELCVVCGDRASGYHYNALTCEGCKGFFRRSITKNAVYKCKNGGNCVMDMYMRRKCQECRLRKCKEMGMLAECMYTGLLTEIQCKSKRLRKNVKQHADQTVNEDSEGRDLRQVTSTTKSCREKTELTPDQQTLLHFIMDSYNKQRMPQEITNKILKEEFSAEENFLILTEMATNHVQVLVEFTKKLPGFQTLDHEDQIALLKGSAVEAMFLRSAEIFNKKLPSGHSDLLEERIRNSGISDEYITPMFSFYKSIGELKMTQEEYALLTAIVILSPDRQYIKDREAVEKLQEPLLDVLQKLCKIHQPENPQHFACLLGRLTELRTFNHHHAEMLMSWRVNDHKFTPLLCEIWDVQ
Sequence of Cytochrome P450 3A4 (Homo sapiens) (P08684 whole entry, looked up): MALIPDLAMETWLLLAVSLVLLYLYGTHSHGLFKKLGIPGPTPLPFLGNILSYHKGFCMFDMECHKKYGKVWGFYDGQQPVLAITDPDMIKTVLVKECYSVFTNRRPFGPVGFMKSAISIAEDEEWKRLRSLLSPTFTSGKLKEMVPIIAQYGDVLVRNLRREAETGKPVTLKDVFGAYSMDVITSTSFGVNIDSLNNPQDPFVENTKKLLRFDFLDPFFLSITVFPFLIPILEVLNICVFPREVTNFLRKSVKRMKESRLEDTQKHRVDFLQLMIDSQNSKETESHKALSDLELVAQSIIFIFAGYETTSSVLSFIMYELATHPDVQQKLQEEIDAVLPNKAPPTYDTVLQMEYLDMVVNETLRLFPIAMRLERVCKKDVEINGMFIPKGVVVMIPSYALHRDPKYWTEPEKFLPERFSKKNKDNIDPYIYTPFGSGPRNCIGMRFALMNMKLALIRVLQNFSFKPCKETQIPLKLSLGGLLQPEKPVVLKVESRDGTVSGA
Sequence of Ubiquitin carboxyl-terminal hydrolase 1 (Homo sapiens) (O94782 whole entry, looked up): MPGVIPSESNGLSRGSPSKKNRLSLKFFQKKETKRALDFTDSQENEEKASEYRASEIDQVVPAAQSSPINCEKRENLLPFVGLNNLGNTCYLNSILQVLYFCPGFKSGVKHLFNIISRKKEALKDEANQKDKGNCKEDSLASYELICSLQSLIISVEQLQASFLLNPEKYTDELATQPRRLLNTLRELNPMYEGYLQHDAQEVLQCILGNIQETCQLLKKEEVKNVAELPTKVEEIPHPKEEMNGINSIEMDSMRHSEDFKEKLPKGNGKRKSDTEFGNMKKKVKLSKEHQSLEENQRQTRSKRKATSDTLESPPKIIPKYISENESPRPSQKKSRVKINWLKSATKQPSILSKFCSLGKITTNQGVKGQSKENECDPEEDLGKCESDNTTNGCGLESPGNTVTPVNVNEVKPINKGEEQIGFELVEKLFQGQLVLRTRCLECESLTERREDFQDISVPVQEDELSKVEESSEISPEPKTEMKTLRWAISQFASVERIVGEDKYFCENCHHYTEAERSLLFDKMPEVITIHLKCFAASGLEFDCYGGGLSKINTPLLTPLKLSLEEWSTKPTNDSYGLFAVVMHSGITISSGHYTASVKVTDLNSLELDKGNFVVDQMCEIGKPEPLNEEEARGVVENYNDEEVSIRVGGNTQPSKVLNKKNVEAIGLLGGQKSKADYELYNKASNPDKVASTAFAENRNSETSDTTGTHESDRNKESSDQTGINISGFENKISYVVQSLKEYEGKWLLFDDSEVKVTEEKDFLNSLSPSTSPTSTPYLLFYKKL
Sequence of Lysosomal acid glucosylceramidase (Homo sapiens) (P04062 whole entry, looked up): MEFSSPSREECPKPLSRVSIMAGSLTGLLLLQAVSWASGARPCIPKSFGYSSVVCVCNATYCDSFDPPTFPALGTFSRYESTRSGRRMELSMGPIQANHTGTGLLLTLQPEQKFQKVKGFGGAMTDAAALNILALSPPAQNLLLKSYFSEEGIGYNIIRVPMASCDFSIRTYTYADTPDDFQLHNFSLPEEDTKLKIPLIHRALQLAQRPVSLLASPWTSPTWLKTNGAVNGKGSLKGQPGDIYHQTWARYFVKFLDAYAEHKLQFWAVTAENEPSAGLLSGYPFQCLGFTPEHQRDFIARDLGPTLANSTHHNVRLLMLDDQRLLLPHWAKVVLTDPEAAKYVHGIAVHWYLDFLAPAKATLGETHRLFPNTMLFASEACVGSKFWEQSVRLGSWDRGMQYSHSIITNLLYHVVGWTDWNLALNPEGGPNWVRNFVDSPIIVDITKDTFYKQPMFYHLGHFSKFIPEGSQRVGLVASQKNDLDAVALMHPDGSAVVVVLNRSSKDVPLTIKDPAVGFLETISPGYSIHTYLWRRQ
Sequence of Glucocorticoid receptor (Homo sapiens) (P04150 whole entry, looked up, the tested form may be a part): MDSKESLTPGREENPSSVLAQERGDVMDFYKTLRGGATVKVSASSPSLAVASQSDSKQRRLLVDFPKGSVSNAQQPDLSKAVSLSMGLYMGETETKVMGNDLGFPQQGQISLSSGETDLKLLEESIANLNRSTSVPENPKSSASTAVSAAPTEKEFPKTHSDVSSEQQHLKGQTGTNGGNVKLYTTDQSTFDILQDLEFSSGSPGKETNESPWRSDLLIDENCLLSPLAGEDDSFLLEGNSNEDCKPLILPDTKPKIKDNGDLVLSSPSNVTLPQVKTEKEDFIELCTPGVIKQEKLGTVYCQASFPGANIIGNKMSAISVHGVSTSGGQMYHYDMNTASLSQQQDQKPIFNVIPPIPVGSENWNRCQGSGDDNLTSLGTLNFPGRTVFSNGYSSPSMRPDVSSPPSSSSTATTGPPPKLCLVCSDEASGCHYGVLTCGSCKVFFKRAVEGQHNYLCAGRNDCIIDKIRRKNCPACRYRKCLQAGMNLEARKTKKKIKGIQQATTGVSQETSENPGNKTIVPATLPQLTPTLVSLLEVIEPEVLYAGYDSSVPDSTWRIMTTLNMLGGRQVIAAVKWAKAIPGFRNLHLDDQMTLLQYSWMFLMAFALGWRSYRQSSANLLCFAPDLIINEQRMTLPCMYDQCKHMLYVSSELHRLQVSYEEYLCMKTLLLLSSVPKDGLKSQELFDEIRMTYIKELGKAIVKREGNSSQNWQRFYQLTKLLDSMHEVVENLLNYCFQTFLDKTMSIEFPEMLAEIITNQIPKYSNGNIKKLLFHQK
Sequence of 3',5'-cyclic-AMP phosphodiesterase 4B (Homo sapiens) (Q07343 whole entry, looked up): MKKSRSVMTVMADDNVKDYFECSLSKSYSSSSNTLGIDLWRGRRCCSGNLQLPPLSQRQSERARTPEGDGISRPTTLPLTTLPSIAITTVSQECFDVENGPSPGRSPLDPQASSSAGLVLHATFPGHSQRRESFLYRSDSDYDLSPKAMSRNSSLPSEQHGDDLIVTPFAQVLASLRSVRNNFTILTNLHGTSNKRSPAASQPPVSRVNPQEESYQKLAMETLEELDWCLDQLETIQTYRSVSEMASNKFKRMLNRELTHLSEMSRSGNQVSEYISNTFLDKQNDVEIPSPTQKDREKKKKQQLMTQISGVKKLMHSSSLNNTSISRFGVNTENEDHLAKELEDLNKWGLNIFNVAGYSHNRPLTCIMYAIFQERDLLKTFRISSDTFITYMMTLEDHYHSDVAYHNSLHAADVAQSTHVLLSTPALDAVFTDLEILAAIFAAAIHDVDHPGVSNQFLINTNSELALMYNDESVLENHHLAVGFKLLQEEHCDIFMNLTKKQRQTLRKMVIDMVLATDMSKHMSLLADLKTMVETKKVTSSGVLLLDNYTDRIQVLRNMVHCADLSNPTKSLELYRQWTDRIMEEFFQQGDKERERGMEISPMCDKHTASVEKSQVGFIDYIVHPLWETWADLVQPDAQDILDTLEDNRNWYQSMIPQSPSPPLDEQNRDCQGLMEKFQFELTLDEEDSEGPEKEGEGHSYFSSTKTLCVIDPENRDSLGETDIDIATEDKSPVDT

In the case of `N#CCCCl`, the Potency entry in assay [1] was “inactive”.
For `CCOP(=S)(OCC)Oc1ccc([N+](=O)[O-])cc1`, the Potency entry in [2] was “inactive”. Also, the activation in [3] is -1.46% and -0.889% and 0.819%.
Turning to `Nc1c(Cl)c(Cl)nc(C(=O)O)c1Cl`, the Potency result in assay [1] was “inactive”.
With `O=NN(CCO)CCO`, the activation was 14% in [4] and 3.77% in assay [6]. Further, the Potency result in assay [5] was “inactive”.
For the compound `C[C@]12CC[C@H]3[C@@H](CCC4=CC(=O)CC[C@@]43C)[C@@H]1CC[C@@H]2O`, the Potency entry in assay [7] was “inactive”. The figures for the activity, negative = inhibition in assay [8] (parasite line A) and in [8] (parasite line B) were -11.8% and -14.6%, respectively.
On to `Clc1ccc2ccccc2c1`, for which the activation in [4] is 11.2%; in assay [6], -2.62%. For the same compound, in assay [5], the Potency entry was “inactive”.
With `C=CCOC(=O)c1ccccc1N`, the Potency result in assay [5] and in assay [1] was “inactive” throughout.
For `CCCC(=O)Cl`, the activation in assay [6] is 0.327%; in [3], -0.622%. In addition, the Potency result in assay [1] was “inactive”.
With `C=CCOC(C)=O`, the values for the activation in [4] and in assay [6] were -7.35% and -1.61%, respectively.
As to `Brc1ccccc1`, the activation in assay [4] is 9.26% and -0.282%. Besides, the Potency entry in assay [5] was “inactive”.
`C=C(C)C(=O)OCC1CO1` (stereo unspecified): in [6], the activation was -3.45%.
Turning to `CN=C=S`, the activation in assay [3] is 0.411% and -0.263%.
On to `C=C(Cl)Cl`, for which the activation in assay [4] is 2.29%. In addition, the Potency entry in [5] and in assay [1] was “inactive” throughout.
On to `O=C(Cl)/C=C/C(=O)Cl`, for which the activation in [4] is 8.8%; in [6], 1.15%. Also, in assay [5], the Potency result is “inactive”.
Regarding `Nc1ccccc1Cl`, the activation in assay [4] was 9.37%; in [6] it was -1.66%.
As to `CC(C)(C)OOC(C)(C)C`, the activation in [6] was -0.0913%; in [3], 1.21%. In [1], the Potency result is “inactive”.
With `CCC[CH2][Sn]([Cl])([Cl])[Cl]`, the activation in assay [6] was -3.23% and -2.97%; in assay [3], -0.955% and -1.49%.
On to `CC(C)(c1ccccc1)c1ccc(O)cc1`, for which the activation in [6] is 1.02% and 4.37%. For the same compound, the Potency entry in assay [1] is “inactive”.
`Cc1ccc2ccccc2c1`: the activation in [4] is 23%. Also, in assay [5], the Potency entry was “inactive”.
Take `O=C(Oc1ccccc1)N1CCC[C@@]2(CCN(Cc3cc(C(F)(F)F)cc(C(F)(F)F)c3)C2)C1`: the figures for the Potency in [9] and in [11] were greater than 11.4 µM and greater than 46 µM, respectively. The outcome in [10] was inactive. Further, the Potency result in [12] was “inactive”.
For the compound `c1ccc(-c2ccccc2)cc1`, the activation in [4] is -1.76% and -0.536%. Moreover, the Potency entry in assay [5] and in assay [1] was “inactive” each time.
`N#C/C(=C\c1ccc(O)cc1)C(=O)O`: the Potency result in [13], in assay [14] and in [7] was “inactive” each time.

Source of the values: PubChem BioAssay (NCATS).
